# Compounds without any hit were thinned out: in the full panel of roughly 83,000, 20% have a hit.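 For each line, cells grew in 96-well plates with the test compound present at a single concentration for 48 hours.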 Values without a mark were called inactive. Calls of active or inactive are those of the source. Rule for the calls: active = growth percent below 10; inactive = the rest.
# Key:
# Assay in all cases: NCI-60 one-dose screen, 48 h (100 = growth as untreated, 0 = no growth, -100 = all killed)
# Details in all cases: 10 µM unless noted
# T-47D breast = test system: T-47D breast
# BT-549 breast = test system: BT-549 breast
# MDA-MB-435 melanoma = test system: MDA-MB-435 melanoma
# SW-620 colon = test system: SW-620 colon
# MCF7 breast = test system: MCF7 breast
# HCT-116 colon = test system: HCT-116 colon
# HCC-2998 colon = test system: HCC-2998 colon
# KM12 colon = test system: KM12 colon
SMILES,growth (T-47D breast),growth (BT-549 breast),growth (MDA-MB-435 melanoma),growth (SW-620 colon),growth (MCF7 breast),growth (HCT-116 colon),growth (HCC-2998 colon),growth (KM12 colon)
O=C(CNCCN1CCOCC1)N1c2cccc3cccc(c23)N(C(=O)CNCCN2CCOCC2)C1c1cn(-c2ccccc2)nc1-c1cccc([N+](=O)[O-])c1,77.6%,89.7%,80.1%,83.2%,36.9%,50.7%,35.4%,98.8%
COc1ccccc1/C=C1\Oc2cc(OCCN3CCCC3)ccc2C1=O,90.1%,84.2%,94%,74%,68.1%,47.1%,75.8%,88.8%
CC[C@]12C=CCN3CC[C@@]4(c5cc(NC(=O)CCC(=O)O[C@H]6CC[C@H]7[C@@H]8CCC9=CC(=O)CC[C@@H]9[C@H]8CC[C@]67C)c(OC)cc5N(C)[C@H]4[C@@](O)(C(=O)OC)[C@@H]1OC(C)=O)[C@@H]32,53%,77.6%,20.7%,86.9%,80%,62.5%,91.9%,73.1%
Cc1cc2nc3c4cc([N+](=O)[O-])ccc4n(CCN(C)C)c3nc2cc1C,10.6%,31.7%,-32.2% (active),-5.68% (active),4.74% (active),2.59% (active),-37.2% (active),5.62% (active)
COc1ccc(CC(C)=C(c2ccc(OCCN3CCCCCC3)cc2)c2ccc(OCCN3CCCCCC3)cc2)cc1,-73.3% (active),-75.9% (active),-98.2% (active),-90.5% (active),-90.2% (active),-55.1% (active),-91.8% (active),-97.4% (active)
COc1cc(/C=C/C(=O)c2nc3cc(F)ccc3nc2C)cc(OC)c1OC,48%,112%,75%,29.9%,34.1%,44.5%,-4.35% (active),36.2%
NS(=O)(=O)c1ccc(CCn2c(SCC(=O)c3ccc(Cl)cc3)nc3ccccc3c2=O)cc1,95.3%,99%,102%,103%,91.8%,97%,87.7%,102%
CCN(CC)c1ccc(C(=O)c2ccccc2)cc1,83.3%,109%,105%,102%,98.7%,91.3%,107%,101%
Cc1ccc(-n2cc(-c3ccccc3)c3c2N=NN2CCN=C32)cc1,93.5%,125%,101%,92.5%,98.7%,95.8%,111%,102%
O=C(Cc1ccccc1)NNc1nc(Cl)nc(N2CCN(C(c3ccccc3)c3ccccc3)CC2)n1,84.4%,99.3%,100%,82.3%,92.3%,80%,73.6%,97.5%
COc1cc(/C=C\C(=O)O)ccc1OCc1ccccc1,82.1%,112%,119%,105%,96%,95.2%,104%,104%
O=C1OC(Cc2ccccc2)C1c1ccccc1 (stereo not drawn),93.7%,95.1%,102%,107%,98.1%,90.8%,99.5%,101%
C#Cc1cccc(NC(=O)c2cccc(NC(=O)CCl)c2)c1,25% [8.25 µM],-43.5% [8.25 µM] (active),-13.2% [8.25 µM] (active),-74.2% [8.25 µM] (active),3.07% [8.25 µM] (active),-20.3% [8.25 µM] (active),74.3% [8.25 µM],16.8% [8.25 µM]
CCN1Cc2nc3sc(C)c(C)c3c(=O)n2C=C1C,37.1%,-5.48% (active),48.1%,15.6%,-41.8% (active),-24.9% (active),81.2%,14.5%
O=C(Nc1ccc(NC(=O)c2cc(=O)[nH]c3ccccc23)cc1)Nc1cccc(Cl)c1,68.6%,79%,97%,89.9%,76%,82%,83.6%,-55.9% (active)
COc1cc(-c2n/c(=C\c3c(O)[nH]c4ccc(Cl)cc34)cc3c2=Nc2ccccc2-3)ccc1F,56%,85.9%,21.3%,-1.7% (active),-54.2% (active),-45.8% (active),71.6%,4.87% (active)

# — PubChem BioAssay (NCI)
